Results reported in PubChem BioAssay (NCI).
This is part of a sample that, as a whole, favours compounds with a hit. Of some 83,000 tested, about 20% had one in any assay.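 Interpretation: 100, growth as untreated; towards 0, rising growth inhibition; 0, no net growth; 0 to -100, cell death. Compounds scoring below 10 were considered active.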 Active and inactive are the calls of the source.

Key:
Assay in all cases: NCI-60 one-dose screen, 48 h (100 = growth as untreated, 0 = no growth, -100 = all killed)
Conditions in all cases: 10 µM unless noted
[1] = system: DU-145 prostate
[2] = system: K-562 leukemia
[3] = system: MALME-3M melanoma
[4] = system: MDA-MB-231 breast
[5] = system: RXF 393 renal
[6] = system: SF-268 CNS
[7] = system: SF-539 CNS
[8] = system: UACC-257 melanoma
[9] = system: M14 melanoma
[10] = system: HCT-15 colon
[11] = system: HT29 colon
[12] = system: SNB-75 CNS
[13] = system: SNB-19 CNS
[14] = system: U251 CNS
[15] = system: PC-3 prostate
[16] = system: SK-MEL-5 melanoma
[17] = system: UACC-62 melanoma
[18] = system: LOX IMVI melanoma
[19] = system: SK-MEL-28 melanoma

Measured: growth

C/C(=N\NC(=S)N1CCCCC1)c1ccccn1
inactive: [1] 28.3% | [4] 24.7% | [10] 22.1% | [12] 28.8% | [13] 22.9% | [18] 13.4% | [19] 37%
active: [2] 2.29% | [3] 5.96% | [5] -17.6% | [6] 8.38% | [7] 5.37% | [8] -2.18% | [9] -33.4% | [11] 8.66% | [14] 3.98% | [15] 9.88% | [16] -33.2% | [17] -14.3%

O=c1c2sc3ncc(Cl)cc3c2nnn1-c1cccc(Cl)c1
inactive: [1] 65.3% | [2] 68.1% | [3] 75.3% | [4] 110% | [5] 96.2% | [6] 66.1% | [7] 82.1% | [8] 112% | [9] 85.1% | [10] 87.5% | [11] 75.9% | [12] 70.1% | [13] 98.2% | [14] 59.9% | [15] 82.7% | [16] 96.3% | [17] 96.8% | [18] 52.9% | [19] 90.5%

COc1cc(NC(C)CCCN)c2ncccc2c1Oc1ccc(Cl)cc1 (stereo not drawn)
inactive: [1] 74.8% | [2] 52.2% | [3] 88.1% | [4] 42.4% | [5] 79.5% | [6] 77.5% | [7] 81.2% | [8] 88.5% | [9] 74.4% | [10] 84.5% | [11] 34.5% | [12] 78.7% | [13] 91% | [14] 72.7% | [15] 63.9% | [16] 81% | [17] 91.1% | [18] 39.9% | [19] 109%

CC(=O)[C@H]1CC[C@H]2[C@@H]3CC[C@H]4CC=CC[C@]4(C)[C@H]3CC[C@]12C
inactive: [1] 111% | [2] 84.9% | [3] 84% | [4] 99.4% | [5] 98.2% | [6] 102% | [7] 91.6% | [8] 75.6% | [9] 90.3% | [10] 89.8% | [11] 79.4% | [12] 74.1% | [13] 98.1% | [14] 102% | [15] 58% | [16] 98.8% | [17] 79.9% | [18] 95.4% | [19] 89.1%

CCOC(=O)c1ccc(NCCC(=O)O)cc1
inactive: [1] 126% | [2] 90.4% | [3] 110% | [4] 122% | [5] 111% | [6] 119% | [7] 112% | [8] 104% | [9] 104% | [10] 97.1% | [11] 96.8% | [12] 96% | [13] 105% | [14] 109% | [15] 91.7% | [16] 104% | [17] 102% | [18] 101% | [19] 107%

Brc1ccccc1Cn1c(-c2cncs2)nc2ccccc21
inactive: [1] 98.4% | [2] 74.6% | [3] 98% | [4] 71.2% | [5] 97.6% | [6] 92.1% | [7] 88.5% | [8] 96% | [9] 92.9% | [10] 82.8% | [11] 80.7% | [12] 53% | [13] 84.6% | [14] 84.8% | [15] 57.2% | [16] 76.2% | [17] 70.1% | [18] 75.8% | [19] 104%

O=C(/C=C/c1ccccc1)C(Br)C(Br)c1ccccc1 (stereo not drawn)
inactive: [4] 27.7% | [6] 13.9% | [8] 22.8% | [9] 17.2% | [12] 80.1% | [13] 73.5% | [14] 42.9% | [16] 38.9% | [19] 11.1%
active: [1] -21.3% | [2] 1.4% | [3] -54.3% | [5] -79.9% | [7] -33.1% | [10] -32.7% | [11] -53.5% | [15] 4.21% | [17] 5.9% | [18] -68.6%

CC(=O)c1nn(-c2ccccc2)/c(=N\N=C\c2coc3ccc(F)cc3c2=O)s1
inactive: [1] 111% | [2] 94.5% | [3] 102% | [4] 88.3% | [5] 116% | [6] 87.8% | [7] 94.4% | [8] 116% | [9] 93.5% | [10] 101% | [11] 108% | [12] 73.4% | [13] 94.4% | [14] 100% | [15] 92.6% | [16] 98.3% | [17] 97.4% | [18] 95.2% | [19] 111%

CCCc1cc2c(cc1CN(Cc1cc3c(cc1CCC)OCO3)C(=N)OCC)OCO2
inactive: [1] 97.6% | [2] 63.4% | [3] 82.8% | [4] 77.8% | [5] 106% | [6] 79.2% | [7] 112% | [8] 83.9% | [9] 85.9% | [10] 94.8% | [11] 52.4% | [12] 95.6% | [13] 94% | [14] 67.3% | [15] 59.3% | [16] 88.8% | [17] 77.2% | [18] 83.6% | [19] 102%

COc1ccc(/C=c2\c(=O)n(-c3ccccc3)c3nn4c(n23)=NNC42CCCCC2)cc1
inactive: [1] 106% | [2] 109% | [3] 97.8% | [4] 87.3% | [5] 110% | [6] 92% | [7] 102% | [8] 111% | [9] 102% | [10] 102% | [11] 106% | [12] 87.7% | [13] 93.9% | [14] 103% | [15] 90.1% | [16] 100% | [17] 93.2% | [18] 95.1% | [19] 111%

COc1ccc(-c2[nH]nc(N)c2-c2cc(OC)c(OC)c(OC)c2)cc1
inactive: [3] 25.8% | [5] 20% | [6] 15.1% | [8] 58.1% | [10] 10.1% | [12] 54.9% | [13] 48.8% | [17] 23.8% | [18] 12.1% | [19] 47.8%
active: [1] 2.62% | [2] -15.6% | [4] -10.6% | [7] -13.1% | [9] -5.11% | [11] -2.71% | [14] 6% | [15] 6.31% | [16] -16.5%

Fc1cc(-c2nnc3sc(-c4ccc(Cl)cc4)nn23)c(Cl)cc1Cl
inactive: [1] 107% | [2] 116% | [3] 62% | [4] 88.3% | [5] 97.4% | [6] 98% | [7] 107% | [8] 103% | [9] 102% | [10] 96.5% | [11] 90.6% | [12] 75.5% | [13] 96.6% | [14] 91.7% | [15] 102% | [16] 85.6% | [17] 90.4% | [18] 91.7% | [19] 84.4%

O=C(Oc1c(Cl)c(Cl)c(Cl)c(Cl)c1Cl)C1CCCN1C(=O)OCc1ccccc1 (stereo not drawn)
inactive: [1] 60.9% | [2] 17.3% | [3] 72.3% | [4] 69.1% | [5] 92.2% | [6] 42.2% | [7] 50.5% | [8] 82.1% | [9] 78.9% | [10] 15.4% | [11] 89.1% | [12] 36.4% | [13] 26.2% | [14] 18.3% | [15] 10.7% | [16] 76.2% | [17] 75.2% | [18] 64.8% | [19] 99%

CSC(=S)N/N=C(\C)c1ccccn1
active: [2] 8.85% | [3] -3.24% | [5] 0.311% | [7] 1.81% | [8] 7.4% | [9] 1.91% | [16] -47.7% | [17] -22.3%
inactive: [1] 16.1% | [4] 33.9% | [6] 17.3% | [10] 34.7% | [11] 25.9% | [12] 35.5% | [13] 24.6% | [14] 13.9% | [15] 27% | [18] 12.7% | [19] 42.4%

CCCCCCCCCCCCCCCCOc1ccc(S(=O)(=O)N(C)C)cc1[N+](=O)[O-]
inactive: [1] 113% | [2] 112% | [3] 86.8% | [4] 88.9% | [5] 61.7% | [6] 97.5% | [7] 89.6% | [8] 108% | [9] 106% | [10] 97.2% | [11] 96.4% | [12] 21.2% | [13] 78.9% | [14] 50.6% | [15] 94.4% | [16] 101% | [17] 86.7% | [18] 120% | [19] 107%

Nc1c(C(=O)Nc2cccc(Cl)c2)sc2ncc(Br)cc12
inactive: [1] 59.6% | [2] 82.9% | [3] 66.9% | [4] 73.5% | [5] 86.4% | [6] 64.1% | [7] 61.5% | [8] 96% | [9] 79.9% | [10] 82.5% | [11] 66.4% | [12] 56% | [13] 107% | [14] 10.8% | [15] 80.1% | [16] 95.6% | [17] 99.5% | [18] 39.9% | [19] 89.2%

CCN(C(=O)Nc1cccc2ccccc12)c1ccccc1
inactive: [1] 107% | [2] 89.3% | [3] 90.6% | [4] 105% | [5] 120% | [6] 104% | [7] 93.5% | [8] 112% | [9] 106% | [10] 90.8% | [11] 103% | [12] 92.4% | [13] 102% | [14] 97.7% | [15] 85.9% | [16] 95.5% | [17] 80.5% | [18] 102% | [19] 112%
